“And” between values parts separate entries of the source, which are not always exact repeats. Equal entries are not always repeated.
Experiments:
Details in all cases: Compound concentration 20.0 uM, Protein concentration 2.0 uM, Result type QC Liability
[1] = biological target: Tyrosine-protein kinase ABL1 (Homo sapiens) (UniProt P00519)
[2] = biological target: Cyclin-dependent kinase 2 (Homo sapiens) (UniProt P24941)
[3] = biological target: Casein kinase I isoform delta (Homo sapiens) (UniProt P48730)
[4] = biological target: Glycogen synthase kinase-3 beta (Homo sapiens) (UniProt P49841)
[5] = biological target: Mitogen-activated protein kinase 1 (Homo sapiens) (UniProt P28482)
[6] = biological target: T1, Aurora kinase A (Homo sapiens) (UniProt O14965)
T1 sequence (whole entry): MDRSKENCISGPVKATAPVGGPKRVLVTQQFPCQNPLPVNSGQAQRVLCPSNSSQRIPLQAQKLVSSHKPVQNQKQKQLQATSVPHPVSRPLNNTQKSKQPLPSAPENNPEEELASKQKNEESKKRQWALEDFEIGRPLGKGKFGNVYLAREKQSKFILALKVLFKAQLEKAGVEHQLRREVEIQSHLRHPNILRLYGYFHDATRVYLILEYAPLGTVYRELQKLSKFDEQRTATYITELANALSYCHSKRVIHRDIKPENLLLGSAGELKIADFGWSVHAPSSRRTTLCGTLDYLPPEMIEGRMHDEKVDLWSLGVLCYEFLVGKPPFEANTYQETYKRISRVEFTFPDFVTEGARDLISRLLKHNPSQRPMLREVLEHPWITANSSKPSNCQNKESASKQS

Chain of Mitogen-activated protein kinase 1 (Homo sapiens) (P28482 whole entry): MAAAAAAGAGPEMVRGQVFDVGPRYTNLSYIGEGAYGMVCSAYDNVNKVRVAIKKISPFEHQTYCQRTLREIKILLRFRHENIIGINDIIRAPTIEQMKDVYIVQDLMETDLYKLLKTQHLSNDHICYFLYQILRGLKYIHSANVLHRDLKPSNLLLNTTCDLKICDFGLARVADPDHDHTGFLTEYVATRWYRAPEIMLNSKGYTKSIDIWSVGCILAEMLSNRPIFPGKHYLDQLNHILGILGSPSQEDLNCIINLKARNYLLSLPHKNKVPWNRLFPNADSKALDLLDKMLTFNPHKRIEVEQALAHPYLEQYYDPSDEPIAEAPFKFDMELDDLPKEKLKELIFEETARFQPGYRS
Chain of Glycogen synthase kinase-3 beta (Homo sapiens) (P49841 whole entry, looked up): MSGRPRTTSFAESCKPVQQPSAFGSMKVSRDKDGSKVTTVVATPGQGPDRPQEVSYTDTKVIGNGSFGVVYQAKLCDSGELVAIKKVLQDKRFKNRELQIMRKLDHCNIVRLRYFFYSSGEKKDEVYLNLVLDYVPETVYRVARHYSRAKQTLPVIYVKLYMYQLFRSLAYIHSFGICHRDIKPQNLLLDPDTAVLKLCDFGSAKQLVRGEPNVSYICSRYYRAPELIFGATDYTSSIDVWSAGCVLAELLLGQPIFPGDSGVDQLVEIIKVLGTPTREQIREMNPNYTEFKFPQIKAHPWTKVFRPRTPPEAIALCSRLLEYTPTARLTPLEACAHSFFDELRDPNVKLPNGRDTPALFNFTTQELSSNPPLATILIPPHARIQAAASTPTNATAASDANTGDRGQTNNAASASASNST
Chain of Tyrosine-protein kinase ABL1 (Homo sapiens) (P00519 whole entry): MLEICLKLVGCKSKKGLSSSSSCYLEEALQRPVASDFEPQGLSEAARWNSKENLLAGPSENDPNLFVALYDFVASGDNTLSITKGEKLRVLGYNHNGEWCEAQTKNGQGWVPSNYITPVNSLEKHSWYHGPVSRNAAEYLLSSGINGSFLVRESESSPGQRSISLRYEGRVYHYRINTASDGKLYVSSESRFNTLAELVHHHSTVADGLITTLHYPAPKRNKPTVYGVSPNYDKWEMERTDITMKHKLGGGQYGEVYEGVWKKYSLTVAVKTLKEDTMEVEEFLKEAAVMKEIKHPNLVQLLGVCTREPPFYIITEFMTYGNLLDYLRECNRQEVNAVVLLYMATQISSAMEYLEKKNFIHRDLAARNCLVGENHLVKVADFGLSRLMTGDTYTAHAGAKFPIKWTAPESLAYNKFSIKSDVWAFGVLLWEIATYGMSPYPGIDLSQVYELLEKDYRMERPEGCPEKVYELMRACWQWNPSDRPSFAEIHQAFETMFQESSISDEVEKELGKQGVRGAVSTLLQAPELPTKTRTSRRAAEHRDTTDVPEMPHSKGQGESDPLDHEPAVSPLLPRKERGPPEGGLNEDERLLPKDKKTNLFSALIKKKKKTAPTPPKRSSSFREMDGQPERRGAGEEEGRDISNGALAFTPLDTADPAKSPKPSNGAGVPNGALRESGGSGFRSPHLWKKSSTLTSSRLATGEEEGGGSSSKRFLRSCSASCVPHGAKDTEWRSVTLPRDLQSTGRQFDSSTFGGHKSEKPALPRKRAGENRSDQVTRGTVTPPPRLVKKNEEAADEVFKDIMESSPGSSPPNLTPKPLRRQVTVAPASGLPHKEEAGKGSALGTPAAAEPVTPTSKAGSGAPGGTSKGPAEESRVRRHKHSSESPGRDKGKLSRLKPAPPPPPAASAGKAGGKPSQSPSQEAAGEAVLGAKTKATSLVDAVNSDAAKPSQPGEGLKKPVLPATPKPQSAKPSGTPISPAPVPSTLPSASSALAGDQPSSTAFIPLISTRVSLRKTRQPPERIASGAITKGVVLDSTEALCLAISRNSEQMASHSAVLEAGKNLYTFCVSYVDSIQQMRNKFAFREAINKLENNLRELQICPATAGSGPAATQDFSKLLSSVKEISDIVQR
Chain of Casein kinase I isoform delta (Homo sapiens) (P48730 whole entry, looked up, canonical isoform): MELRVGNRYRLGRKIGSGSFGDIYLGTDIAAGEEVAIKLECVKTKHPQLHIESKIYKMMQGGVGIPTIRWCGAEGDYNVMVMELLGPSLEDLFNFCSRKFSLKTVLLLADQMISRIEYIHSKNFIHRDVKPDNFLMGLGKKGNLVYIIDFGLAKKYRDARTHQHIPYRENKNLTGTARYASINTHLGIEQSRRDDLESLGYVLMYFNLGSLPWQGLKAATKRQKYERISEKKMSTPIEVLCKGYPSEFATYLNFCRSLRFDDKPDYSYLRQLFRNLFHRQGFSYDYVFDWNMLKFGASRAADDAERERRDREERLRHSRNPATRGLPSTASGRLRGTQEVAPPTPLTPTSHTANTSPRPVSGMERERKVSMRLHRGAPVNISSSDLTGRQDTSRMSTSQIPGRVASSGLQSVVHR

SMILES: COc1cc(CN(CCN)C(=O)N[C@@H](C)c2ccccc2)ccc1OCc1ccccc1
- ΔTm [1]: 0.76 °C
- ΔTm [2]: 1.02 °C
- ΔTm [3]: 0.16 °C
- ΔTm [4]: -0.67 °C
- ΔTm [5]: 0.02 °C
- ΔTm [6]: 0.4 °C

SMILES: CCC(=O)N[C@@H]1CC[C@H](C(=O)N(C)c2ccc(-c3nc4ccccc4o3)cc2)C1
- ΔTm [1]: 0.73 °C
- ΔTm [2]: 0.64 °C
- ΔTm [3]: 0.6 °C
- ΔTm [4]: -0.1 °C
- ΔTm [5]: 0.12 °C
- ΔTm [6]: 0.03 °C

SMILES: Cn1cc(C(=O)O)c2ccc(N3CCC(OCc4c(-c5c(Cl)cccc5Cl)noc4C4CC4)CC3)cc21
- ΔTm [1]: 0.5 °C
- ΔTm [2]: 0.93 °C
- ΔTm [3]: 1.17 °C
- ΔTm [4]: 0.23 °C
- ΔTm [5]: 0.52 °C
- ΔTm [6]: -1.5 °C

SMILES: CC(C)(C[C@H]1CN(S(=O)(=O)c2cccc(C(F)(F)F)c2)c2cc(-c3cc(F)cc(OC(F)F)c3)ccc2O1)C(=O)O
- ΔTm [1]: -1.5 °C
- ΔTm [2]: -2.02 °C
- ΔTm [3]: -2.71 °C
- ΔTm [4]: -2.26 °C
- ΔTm [5]: -6.9 °C
- ΔTm [6]: -3.89 °C

SMILES: O=C(O)c1cc2cc(Cc3cccnc3)ccc2o1
- ΔTm [1]: 0.65 °C
- ΔTm [2]: 0.63 °C
- ΔTm [3]: 0.07 °C
- ΔTm [4]: 0.46 °C
- ΔTm [5]: -0.29 °C
- ΔTm [6]: -0.17 °C

SMILES: N=C(N)NCCC[C@H](NC(=O)C(c1ccccc1)c1ccccc1)C(=O)NCc1ccc(CNC(N)=O)cc1
- ΔTm [1]: -0.28 °C
- ΔTm [2]: 0.46 °C
- ΔTm [3]: 0.29 °C
- ΔTm [4]: -0.57 °C
- ΔTm [5]: 0.19 °C
- ΔTm [6]: 0.09 °C

SMILES: C[C@]12CC[C@@H]3c4ccc(O)cc4CC[C@H]3[C@@H]1C[C@H]1OC(=O)C[C@]12O
- ΔTm [1]: -0.2 °C
- ΔTm [2]: 0.7 °C
- ΔTm [3]: 0.32 °C
- ΔTm [4]: 0.78 °C
- ΔTm [5]: 0.29 °C
- ΔTm [6]: 0.5 °C

SMILES: COc1cc(C(N)=O)nc(-c2cccc(C#C[C@]3(O)CCN(C)C3=O)c2)c1
- ΔTm [1]: -0.11 °C
- ΔTm [2]: 1.02 °C
- ΔTm [3]: -0.06 °C
- ΔTm [4]: 0.79 °C
- ΔTm [5]: 0.3 °C
- ΔTm [6]: 1.62 °C

SMILES: O=C1Nc2ccc(I)cc2/C1=C/c1cc(Br)c(O)c(Br)c1
- ΔTm [1]: 2.98 °C
- ΔTm [2]: 0.35 °C
- ΔTm [3]: 0.18 °C
- ΔTm [4]: -1.46 °C
- ΔTm [5]: 0.48 °C
- ΔTm [6]: -0.27 °C

SMILES: CN(C)c1ccc(-c2cc3ncccc3c(OCCCCO)n2)cc1
- ΔTm [1]: 5.68 °C
- ΔTm [2]: 0.73 °C
- ΔTm [3]: 1.32 °C
- ΔTm [4]: 0.13 °C
- ΔTm [5]: 0.3 °C
- ΔTm [6]: 8.85 °C

SMILES: C[S+](C)[O-]
- ΔTm [1]: 0 °C (2×) and 0.21 °C
- ΔTm [2]: 0 °C (2×) and 0.78 °C
- ΔTm [3]: 0 °C (2×) and 0.01 °C
- ΔTm [4]: 0 °C (2×) and -0.51 °C
- ΔTm [5]: 0 °C (2×) and 0.53 °C
- ΔTm [6]: 0 °C (2×) and 0.05 °C

SMILES: CCc1nc(-c2cccc(C)c2)c(-c2ccncc2)s1
- ΔTm [1]: 1.94 °C
- ΔTm [2]: -0.27 °C
- ΔTm [3]: 3.88 °C
- ΔTm [4]: 3.39 °C
- ΔTm [5]: 0.28 °C
- ΔTm [6]: -0.09 °C

SMILES: Cc1cc(=O)oc2cc(NC(=O)[C@H](Cc3ccc(I)cc3)NC(=O)[C@H]3N[C@@H]4CC[C@H]3C4)ccc12
- ΔTm [1]: 0 °C
- ΔTm [2]: -0.62 °C
- ΔTm [3]: 0.37 °C
- ΔTm [4]: -0.08 °C
- ΔTm [5]: 0.09 °C
- ΔTm [6]: -0.48 °C

SMILES: COCc1nc2cnc3cc(-c4c(C)noc4C)c(OC[C@H]4CCNC4)cc3c2n1[C@H](C)c1ccccc1
- ΔTm [1]: 0.08 °C
- ΔTm [2]: 0.87 °C
- ΔTm [3]: 0.07 °C
- ΔTm [4]: -0.83 °C
- ΔTm [5]: 0.35 °C
- ΔTm [6]: -0.39 °C

SMILES: COc1cc(-c2cn(C)c(=O)c3cnccc23)cc(OC)c1CN(C)C
- ΔTm [1]: 0.24 °C
- ΔTm [2]: 0.43 °C
- ΔTm [3]: 0.32 °C
- ΔTm [4]: 0.06 °C
- ΔTm [5]: 0.23 °C
- ΔTm [6]: 0.56 °C

SMILES: Cc1cc(-c2cnc(N)c3c(-c4ccc5scnc5c4)csc23)n(C)n1
- ΔTm [1]: 7.77 °C
- ΔTm [2]: -0.21 °C
- ΔTm [3]: 0.67 °C
- ΔTm [4]: -0.81 °C
- ΔTm [5]: -0.07 °C
- ΔTm [6]: -0.03 °C

Source: ChEMBL document CHEMBL5308504, “Tm Shift (DSF) assay results for EUbOPEN Chemogenomics Library” (2023)
